Laboratory results from PubChem BioAssay (NCATS).
Records with an inconclusive call do not appear. Activity calls are given as the source filed them. Unless noted, the call rests on the fitted dose curve; in most records, active means well fitted curve in either direction with a large enough effect (not every such curve was filed as active); inconclusive means small, poorly fitted or top-dose-only effect, or another doubt; inactive means flat fitted curve, though single readings scatter.

Assays:
[1] = biological target: Lysosomal acid glucosylceramidase (Homo sapiens) (UniProt P04062); assay: Glucocerebrosidase-p2 (AID 348; in the data active means potency below about 10 µM; further: potency means the concentration at half of the fitted maximal effect); settings: purified GBA, blue fluorogenic substrate, 40 min
Procedure, shortened: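 Normal human glucocerebrosidase (0.2 nM) with blue fluorogenic substrate (80 uM final) in citrate/phosphate pH 5.9 with 10mM sodium taurocholate, 0.01% tween-20; 40 min RT, NaOH/glycine stop; fluorescence Ex 365/Em 440; AC50 from a titration from 0.6 nM upwards.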

[2] = AP1 Signaling Pathway (AID 357); settings: ME-180 AP-1-bla reporter, EGF-induced, beta-lactamase ratio, 5 h; at 7.69 µM (top of the series) unless noted;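 further: ME-180 reporter cells stimulated with EGF at its EC50 level; on the % scale 0 is the no-effect control and ±100 the full control effect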
Procedure, shortened: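 Modulation of EGF-driven AP-1 transcription was assessed with a beta-lactamase reporter in ME-180 cells. Compound and EC50 EGF were co-incubated 5 hours at 37 °C before 2.5-hour CCF4 loading at room temperature and dual-emission reading.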

[3] = Stat Signaling Pathway (AID 446); settings: ME-180 (cervical carcinoma) SIE beta-lactamase reporter, IL-6 stimulated, 5 h; at 7.69 µM (top of the series) unless noted;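 further: ME-180 cervical cancer cells given 40 pM IL-6 alongside compound; SIE-controlled beta-lactamase reporter measured as 460/530 nm FRET emission ratio; on the % scale 0 is the no-effect control and ±100 the full control effect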
Procedure, shortened: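 Compound effects on IL-6-induced STAT reporter activity were measured in ME-180 cells. After overnight culture, cells were co-treated with 40 pM IL-6 for 5 hrs before beta-lactamase substrate loading at room temperature.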

[4] = biological target: Glucocorticoid receptor (Homo sapiens) (UniProt P04150); assay: GR-GFP Redistribution (AID 450;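 active means compounds whose dose series gives a full or clear partial fitted curve of increased nuclear translocation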; further: potency means the concentration at half of the fitted maximal effect); settings: U2OS GR-GFP nuclear translocation, laser cytometry, 2 h
[5] = biological target: Glucocorticoid receptor (Homo sapiens) (UniProt P04150); assay: GR-EFC Redistribution (AID 451; calls by dose curve; further: potency means the concentration at half of the fitted maximal effect); settings: CHO-K1 GR-EFC translocation, beta-gal luminescence, 2 h
Procedure, shortened: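 CHO-K1 cells expressing nuclear EA and GR-ED fragments of b-gal; compounds titrated up to 46 uM final, 2 h at 37 C. GR nuclear translocation read as complemented b-gal luminescence after 1 h RT detection.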

[6] = biological target: Mitogen-activated protein kinase 10 (Mus musculus) (UniProt Q61831); assay: JNK3 AlphaScreen Assay (AID 530); settings: JNK3 lysate, c-Jun phosphorylation; series mostly up to 11.4 µM;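 further: kinase came from lysate of stimulated human HepG2 cells; signal reports phosphorylation of biotinylated GST-cJun 1-79 at Ser73 with 10 µM ATP; on the % scale 0 is the no-effect control and ±100 the full control effect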
Procedure, shortened: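 HepG2 lysate (IL-1b/TNFa pre-activated) + biotin-GST-cJun 1-79 + anti-pSer73 cJun; cpd titration, 15 min RT; ATP 10 uM start; Tris pH 7.6, MgCl2, DTT, vanadate; beads in EDTA buffer; AlphaScreen.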

[7] = biological target: 3',5'-cyclic-AMP phosphodiesterase 4B (Homo sapiens) (UniProt Q07343); assay: qHTS Assay for Inhibitors of PDE-IV (AID 607; active means well fitted activation curve with a large enough effect in the main read-out, with a control signal flat, not every such curve was filed as active; further: % of control where 0% means no effect); settings: HEK293 ACTOne CNG channel cells, membrane potential fluorescence; series mostly up to 22.9 µM
Procedure, shortened: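 ACTOne HEK293 cells carry a modified cAMP-gated CNG channel and express endogenous PDE4; plated 1000 cells/well, compounds up to 22.9 uM final. Membrane-potential dye fluorescence (ex 535/em 590) was read; parental cells received 10 uM forskolin + 100 uM RO 20-1724.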

[8] = biological target: Cytochrome P450 3A4 (Homo sapiens) (UniProt P08684); assay: qHTS Assay for Inhibitors and Substrates of Cytochrome P450 3A4 (AID 884; active means well fitted curve in the direction sought with a large enough effect; an effect the other way counts as inactive or inconclusive; further: potency means the concentration at half of the fitted maximal effect; nearly all actives have a fitted effect of over 50% in size); settings: recombinant CYP3A4, Luciferin-PPXE luminescence; series mostly up to 57.1 µM
Procedure, shortened: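 Luminescent readout of luciferin produced by CYP3A4 (20 nM) dealkylation of Luciferin-PPXE, 25 uM (its KM). NADPH-driven reaction ran 60 min at RT after 10 min compound preincubation; data scaled to 57 uM ketoconazole as 100% inhibition.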

[9] = biological target: Cytochrome P450 3A4 (Homo sapiens) (UniProt P08684); assay: qHTS Assay for Activators of Cytochrome P450 3A4 (AID 885; active means well fitted curve in the direction sought with a large enough effect; an effect the other way counts as inactive or inconclusive; further: nearly all actives have a fitted effect of over 65% in size); settings: recombinant CYP3A4, Luciferin-PPXE luminescence, 60 min; series mostly up to 11.4 µM
Procedure, shortened: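 CYP3A4 activity: Luciferin-PPXE O-dealkylation, 25uM substrate, 200mM KPO4, RT throughout. Read-out is luciferase luminescence; higher values reflect activation.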

[10] = biological target: Cytochrome P450 2C19 (Homo sapiens) (UniProt P33261); assay: qHTS Assay for Inhibitors and Substrates of Cytochrome P450 2C19 (AID 899; active means well fitted curve in the direction sought with a large enough effect; an effect the other way counts as inactive or inconclusive; further: nearly all actives have a fitted effect of over 60% in size; further: potency means the concentration at half of the fitted maximal effect; on activity, negative = inhibition: on the % scale 0 is the no-effect control and ±100 the full control effect); settings: recombinant CYP2C19, luciferin-H EGE luminescence; series mostly up to 11.4 µM
Procedure, shortened: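 5 nM human CYP2C19 with 10uM Luciferin-H EGE (at KM) in 50mM KPO4, compound preincubated 10 min at 37C, then NADPH regeneration for 60 min at 37C. Luciferin read by luminescence after detection reagent; normalized to 57uM ketoconazole as full inhibition.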

[11] = biological target: Cytochrome P450 2D6 (Homo sapiens) (UniProt P10635); assay: qHTS Assay for Inhibitors and Substrates of Cytochrome P450 2D6 (AID 891; active means well fitted curve in the direction sought with a large enough effect; an effect the other way counts as inactive or inconclusive; further: potency means the concentration at half of the fitted maximal effect; nearly all actives have a fitted effect of over 60% in size); settings: recombinant CYP2D6, luciferin-ME EGE luminescence; series mostly up to 11.4 µM
Procedure, shortened: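 Luminescent read-out of luciferin formed by 5 nM human CYP2D6 demethylating 30 uM Luciferin-ME EGE (Km level) over 60 min at room temperature after NADPH regeneration addition. Data normalized to full inhibition by 1.43 uM quinidine.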

Chain of 3',5'-cyclic-AMP phosphodiesterase 4B (Homo sapiens) (Q07343 whole entry, looked up): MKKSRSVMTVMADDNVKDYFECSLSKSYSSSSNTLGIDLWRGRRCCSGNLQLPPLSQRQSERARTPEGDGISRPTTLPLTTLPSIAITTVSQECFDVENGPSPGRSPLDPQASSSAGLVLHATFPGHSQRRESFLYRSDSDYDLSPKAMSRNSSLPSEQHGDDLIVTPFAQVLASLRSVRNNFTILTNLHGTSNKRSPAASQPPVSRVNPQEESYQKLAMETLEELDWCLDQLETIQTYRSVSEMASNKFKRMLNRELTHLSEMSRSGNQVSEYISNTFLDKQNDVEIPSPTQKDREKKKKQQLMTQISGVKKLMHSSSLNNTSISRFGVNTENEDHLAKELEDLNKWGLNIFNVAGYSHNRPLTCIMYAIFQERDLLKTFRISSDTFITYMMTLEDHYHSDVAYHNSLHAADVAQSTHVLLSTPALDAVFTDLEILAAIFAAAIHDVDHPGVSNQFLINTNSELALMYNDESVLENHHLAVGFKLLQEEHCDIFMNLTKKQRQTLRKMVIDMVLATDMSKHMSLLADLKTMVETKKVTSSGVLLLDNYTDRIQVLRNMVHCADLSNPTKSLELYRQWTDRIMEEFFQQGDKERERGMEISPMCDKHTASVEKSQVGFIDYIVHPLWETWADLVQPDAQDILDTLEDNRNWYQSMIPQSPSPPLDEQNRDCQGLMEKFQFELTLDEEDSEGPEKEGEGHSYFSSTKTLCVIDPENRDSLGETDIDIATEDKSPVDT
Chain of Lysosomal acid glucosylceramidase (Homo sapiens) (P04062 whole entry, looked up): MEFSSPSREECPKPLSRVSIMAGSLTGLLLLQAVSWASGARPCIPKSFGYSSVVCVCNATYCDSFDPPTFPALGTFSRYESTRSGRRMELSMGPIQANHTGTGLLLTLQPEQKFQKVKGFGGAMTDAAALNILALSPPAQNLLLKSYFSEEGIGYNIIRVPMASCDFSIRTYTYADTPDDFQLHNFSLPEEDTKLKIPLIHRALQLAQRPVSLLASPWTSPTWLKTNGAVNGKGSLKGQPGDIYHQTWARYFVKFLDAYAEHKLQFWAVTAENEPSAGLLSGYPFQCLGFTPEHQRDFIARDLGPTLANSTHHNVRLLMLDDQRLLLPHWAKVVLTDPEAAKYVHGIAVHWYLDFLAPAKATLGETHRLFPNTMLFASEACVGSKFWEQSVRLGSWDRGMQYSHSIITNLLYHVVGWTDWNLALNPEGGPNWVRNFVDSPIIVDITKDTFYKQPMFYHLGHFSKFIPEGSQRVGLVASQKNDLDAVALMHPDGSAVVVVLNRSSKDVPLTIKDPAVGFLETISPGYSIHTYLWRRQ
Chain of Glucocorticoid receptor (Homo sapiens) (P04150 whole entry, looked up, the tested form may be a part): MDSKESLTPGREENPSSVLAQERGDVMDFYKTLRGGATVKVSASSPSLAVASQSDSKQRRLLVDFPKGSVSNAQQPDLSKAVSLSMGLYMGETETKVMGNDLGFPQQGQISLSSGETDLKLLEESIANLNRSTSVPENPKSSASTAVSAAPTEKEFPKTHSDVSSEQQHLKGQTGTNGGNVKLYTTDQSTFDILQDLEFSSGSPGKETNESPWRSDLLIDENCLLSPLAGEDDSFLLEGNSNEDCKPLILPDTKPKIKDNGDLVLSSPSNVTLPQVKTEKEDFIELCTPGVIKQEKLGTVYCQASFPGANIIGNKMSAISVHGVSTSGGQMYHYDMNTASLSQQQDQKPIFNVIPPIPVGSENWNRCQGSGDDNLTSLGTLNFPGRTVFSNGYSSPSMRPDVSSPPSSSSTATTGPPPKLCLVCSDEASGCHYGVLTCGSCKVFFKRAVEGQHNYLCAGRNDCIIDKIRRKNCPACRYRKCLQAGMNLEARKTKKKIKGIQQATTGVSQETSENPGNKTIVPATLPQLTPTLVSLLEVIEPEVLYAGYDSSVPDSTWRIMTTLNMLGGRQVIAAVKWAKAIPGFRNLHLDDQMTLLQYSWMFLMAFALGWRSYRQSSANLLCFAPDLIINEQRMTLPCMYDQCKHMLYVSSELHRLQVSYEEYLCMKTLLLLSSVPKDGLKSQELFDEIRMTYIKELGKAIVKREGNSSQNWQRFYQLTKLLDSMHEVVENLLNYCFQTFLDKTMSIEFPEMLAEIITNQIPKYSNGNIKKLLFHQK
Chain of Cytochrome P450 2C19 (Homo sapiens) (P33261 whole entry, looked up): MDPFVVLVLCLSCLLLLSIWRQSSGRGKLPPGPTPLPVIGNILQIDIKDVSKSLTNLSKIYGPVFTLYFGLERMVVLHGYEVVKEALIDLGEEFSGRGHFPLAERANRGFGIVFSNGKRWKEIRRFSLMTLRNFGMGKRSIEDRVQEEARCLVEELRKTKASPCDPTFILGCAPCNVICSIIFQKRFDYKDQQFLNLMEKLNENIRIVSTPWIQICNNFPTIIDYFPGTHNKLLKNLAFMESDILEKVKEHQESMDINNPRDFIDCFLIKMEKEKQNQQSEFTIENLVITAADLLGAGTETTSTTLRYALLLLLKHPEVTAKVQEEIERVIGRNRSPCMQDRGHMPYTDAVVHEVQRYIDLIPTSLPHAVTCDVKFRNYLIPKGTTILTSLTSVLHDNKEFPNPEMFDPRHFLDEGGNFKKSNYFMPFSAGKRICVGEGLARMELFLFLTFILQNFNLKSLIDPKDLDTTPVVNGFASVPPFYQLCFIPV
Chain of Cytochrome P450 3A4 (Homo sapiens) (P08684 whole entry, looked up): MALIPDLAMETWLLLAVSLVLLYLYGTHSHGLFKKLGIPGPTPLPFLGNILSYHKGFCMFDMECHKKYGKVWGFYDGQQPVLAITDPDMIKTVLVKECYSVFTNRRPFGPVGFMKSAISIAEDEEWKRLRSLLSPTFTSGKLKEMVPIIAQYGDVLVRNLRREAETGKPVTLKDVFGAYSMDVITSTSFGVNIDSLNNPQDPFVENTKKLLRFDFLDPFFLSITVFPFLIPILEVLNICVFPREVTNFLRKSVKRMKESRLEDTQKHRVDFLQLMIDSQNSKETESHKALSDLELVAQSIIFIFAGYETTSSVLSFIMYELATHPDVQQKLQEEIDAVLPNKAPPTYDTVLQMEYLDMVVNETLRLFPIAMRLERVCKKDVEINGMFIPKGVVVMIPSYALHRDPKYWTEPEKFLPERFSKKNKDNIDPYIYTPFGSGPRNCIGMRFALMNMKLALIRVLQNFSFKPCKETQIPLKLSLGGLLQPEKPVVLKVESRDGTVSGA
Chain of Cytochrome P450 2D6 (Homo sapiens) (P10635 whole entry, looked up): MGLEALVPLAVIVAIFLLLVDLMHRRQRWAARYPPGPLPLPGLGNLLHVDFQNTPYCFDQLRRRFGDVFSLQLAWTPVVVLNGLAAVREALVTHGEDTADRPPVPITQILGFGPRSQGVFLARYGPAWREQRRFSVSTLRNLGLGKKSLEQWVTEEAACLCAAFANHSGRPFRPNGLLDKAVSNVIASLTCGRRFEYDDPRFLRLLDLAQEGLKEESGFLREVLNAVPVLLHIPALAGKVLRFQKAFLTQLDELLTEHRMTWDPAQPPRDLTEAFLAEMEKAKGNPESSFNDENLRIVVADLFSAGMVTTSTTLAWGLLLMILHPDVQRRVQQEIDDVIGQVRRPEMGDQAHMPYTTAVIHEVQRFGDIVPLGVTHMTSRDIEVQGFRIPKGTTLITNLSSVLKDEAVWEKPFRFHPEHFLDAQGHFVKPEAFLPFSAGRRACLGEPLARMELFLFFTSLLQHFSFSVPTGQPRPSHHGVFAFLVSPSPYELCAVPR

O[C@@H](c1cc(-c2ccccc2)nc2c1ccc1ccccc12)[C@@H]1CCCCN1
inactive: Potency [1] > 11.4 µM | activity change, negative = inhibition [2] -3.12% | activity, negative = inhibition [3] 9.42% | Potency [4] > 46 µM | Potency [5] > 9.22 µM | Potency [6]

O=C(O)C(=Cc1ccnc2ccccc12)C(=O)O
inactive: Potency [1] > 11.4 µM | activity change, negative = inhibition [2] -3.98% | activity, negative = inhibition [3] 9.09% | Potency [4] > 46 µM | Potency [5] > 9.22 µM | Potency [6] | Potency [7]

C#CCOC(=O)[C@H](N)CC(N)=O
inactive: Potency [1] > 11.4 µM | activity change, negative = inhibition [2] 0.665% | activity, negative = inhibition [3] -0.998% | Potency [4] > 46 µM | Potency [5] > 9.22 µM | Potency [6] | Potency [7]

Cn1cnc([N+](=O)[O-])c1Sc1nnc(-c2cccnc2)n1C
inactive: Potency [1] > 11.4 µM | activity change, negative = inhibition [2] 19.7% | activity, negative = inhibition [3] 4.54% | Potency [4] > 46 µM | Potency [5] > 9.22 µM | Potency [6] | Potency [7]

COc1ccc(C(=O)N/N=C2/C(=O)c3c(C)cc(C)cc3CC2(C)C)cc1
active: Potency [8] 3.16 µM | Potency [10] 3.98 µM
inactive: Potency [1] > 11.4 µM | activity change, negative = inhibition [2] -13.7% | activity, negative = inhibition [3] 6.46% | Potency [4] > 46 µM | Potency [5] > 9.22 µM | Potency [6] | Potency [7] | Potency [9]

c1ccc(CN2CC[C@@H](CNc3ncnc4ccccc34)C2)cc1
active: Potency [11] 0.794 µM
inactive: Potency [1] > 11.4 µM | activity change, negative = inhibition [2] 3.93% | activity, negative = inhibition [3] 8.92% | Potency [4] > 46 µM | Potency [5] > 9.22 µM | Potency [6] | Potency [7]

O=C(O)CC[P+](c1ccccc1)(c1ccccc1)c1ccccc1
inactive: Potency [1] > 11.4 µM | activity change, negative = inhibition [2] 2.51% | activity, negative = inhibition [3] 4.75% | Potency [4] > 46 µM | Potency [5] > 9.22 µM | Potency [6] | Potency [10]

N=C(N)SC(c1ccccc1)c1ccccc1
inactive: Potency [1] > 11.4 µM | activity change, negative = inhibition [2] 6.69% | activity, negative = inhibition [3] 0.795% | Potency [4] > 46 µM | Potency [5] > 9.22 µM | Potency [6] | Potency [7]

NNC(=O)[C@@H](O)[C@H](O)C(=O)NN
inactive: Potency [1] > 11.4 µM | activity change, negative = inhibition [2] -1.69% | activity, negative = inhibition [3] -2.25% | Potency [4] > 46 µM | Potency [5] > 9.22 µM | Potency [6] | Potency [7]

CC(=O)NC1=C(OS(=O)(=O)c2ccc(C)cc2)CN(C)C1=O
inactive: Potency [1] > 11.4 µM | activity change, negative = inhibition [2] 24.1% | activity, negative = inhibition [3] -10.5% | Potency [4] > 46 µM | Potency [5] > 9.22 µM | Potency [6] | Potency [7]

COc1ccc(CC[N@+]2(C)COc3cc4oc(=O)cc(C)c4cc3C2)cc1OC
inactive: Potency [1] 11 µM | activity change, negative = inhibition [2] 10.2% | activity, negative = inhibition [3] 5.96% | Potency [4] > 46 µM | Potency [5] > 9.22 µM | Potency [7]

CC1(C)COCN1COC1CCCCC1
inactive: Potency [1] > 11.4 µM | activity change, negative = inhibition [2] -2.54% | Potency [4] > 46 µM | Potency [5] > 9.22 µM | Potency [6] | Potency [7]

Cc1cc(Nc2ccc(N=Nc3ccc(O)c4ncccc34)cc2)nc(C)n1
inactive: Potency [1] > 11.4 µM | activity change, negative = inhibition [2] 9.64% | Potency [4] > 46 µM | Potency [5] > 9.22 µM | Potency [6] | Potency [7]
